# Test system: CIT
# Conditions: concentration: 1 μM,replicates: in singlicate; n = 1
# 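Further: KINOMEscan kinase panel screen.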
row,Structure (SMILES),%Inh
1,Cc1n[nH]c2ccc(-c3cc(OC[C@@H](N)Cc4ccccc4)cnc3-c3ccoc3)cc12.O=C(O)C(F)(F)F.O=C(O)C(F)(F)F [GSK507358],100%
2,CC(C)Nc1cc(-c2ccc3c(N)n[nH]c3c2)nc(N)n1 [GSK2221681],1%
3,CNC(=O)c1ccccc1Sc1ccc2c(/C=C/c3ccccn3)n[nH]c2c1,0%
4,Cl.Cl.NC[C@H](Cc1ccc(C(F)(F)F)cc1)NC(=O)c1cc(Br)c(-c2ccnc3[nH]ccc23)s1 [GSK1487252],72%
5,Cl.Cl.Nc1nc(-c2ccc3c(N)n[nH]c3c2)cc(N2CCCC(NC(=O)c3ccccc3)C2)n1 (stereo not drawn) [GSK2286775],0%
6,O=C(NCCCN1CCOC1=O)c1cnc(NCc2cc(Cl)ccc2Cl)nc1NC1CCCC1,25%
7,CN(C)CC(O)COc1ccc(Nc2nccc(-c3cnn4nc(N5CCOCC5)ccc34)n2)cc1 (stereo not drawn) [GW767488],95.2%
8,Cc1ccc(-n2nc(C(C)(C)C)cc2NC(=O)Nc2ccc(OCCN3CCOCC3)c3ccccc23)cc1 [GW839464],35%
9,Cc1cc(C(=O)Nc2ccc(Oc3ccc4nc(NC(=O)C5CC5)cn4n3)cc2)nn1-c1ccccc1,29%
10,C=CC(=O)Nc1cc2c(Nc3ccc(F)c(Cl)c3)ncnc2cc1OCCCN1CCOCC1 [GW781483],31%
11,Cc1cc2cn[nH]c2cc1-c1cccc2c(N)c(C(N)=O)nnc12,0%
12,C[C@@H]1CCN(C(=O)CC#N)C[C@@H]1N(C)c1ncnc2[nH]ccc12,0%
13,CC(C)N1C(=O)Cc2cc(Nc3ncc(C(F)(F)F)c(NCc4cccc(S(C)(=O)=O)c4)n3)ccc21,21%
14,C[C@H]1Oc2cc(cnc2N)-c2c(nn(C)c2C#N)CN(C)C(=O)c2ccc(F)cc21,0%
15,Cc1occc1-c1nc(N)c(OC[C@@H](N)Cc2c[nH]c3ccccc23)cc1-c1cc2c(C)n[nH]c2cn1 [GSK1660450],99.4%
16,Cc1ccc2c(-c3ccncc3)c(-c3ccc(F)cc3)nn2c1.Cl [GW461484],98.7%
17,CCN(CC)CCCCNc1ncc2cc(-c3c(Cl)cccc3Cl)c(NC(=O)NC(C)(C)C)nc2n1,0%
18,CCN(CC)CCOc1ccc(Nc2ncc3cc(-c4c(Cl)cccc4Cl)c(=O)n(C)c3n2)cc1 [SB-601273],74%
19,NC(=O)c1cc(-c2ccccc2)cc2c(C3CCNCC3)c[nH]c12 [GSK301362],42%
20,CCn1c(-c2nonc2N)nc2c(C#CC(C)(C)O)nc(OCCN)cc21.Cl.Cl [GSK902056],48%
21,O=C(NCCNc1ccnc(NCc2ccc(F)cc2)n1)c1cc2ccccc2s1 [GSK1379944],26%
22,Cl.Oc1cc(-c2nc(-c3ccccc3)[nH]c2-c2ccncc2)ccc1Cl [SB-386023],76%
23,COc1ccc(C[C@@H](CN)NC(=O)c2cc(Br)c(-c3ccnc4[nH]ccc34)s2)cc1.Cl.Cl [GSK1389063],93.5%
24,Cl.Cl.NC[C@H](CC1CCCCC1)NC(=O)c1cc(Br)c(-c2ccnc3[nH]ccc23)s1 [GSK1581427],99.6%
25,CN(C)CCOc1ccc(-c2cc(-c3c[nH]nc3-c3ccccn3)ccn2)cc1 [GW835314],45%
26,C[C@@H](Oc1cc(-c2cnn(C3CCNCC3)c2)cnc1N)c1c(Cl)ccc(F)c1Cl,10%
27,Nc1nc(Nc2ccccc2)cc(-c2ccc3c(N)n[nH]c3c2)n1 [GSK2225749],37%

# — paper PMC5540273 (PLoS ONE, 2017)
